Screens from PubChem.
Compounds with a hit are over-represented: about 6% of the library has one in this group of screens.
D1 PAM: human D1 dopamine receptor positive modulation; P21728; HEK293 TREx D1 cells, calcium flux, dopamine EC20 potentiation; potentiation, % at 10 µM; 360,000 compounds, 0.036% hits; in the data active = potentiation above about 30%
D1 antagonist: antagonists of human D1 dopamine receptor | P21728 | HEK293 TREx D1 cells, calcium flux, dopamine EC80; hits give low values | activity change, negative = inhibition, % at 10 µM | 360,000 compounds, 3.2% hits; in the data active = activity change below about -30%
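Using tetracycline-induced force-coupled D1 Hek293 cells and a calcium dye, signals were followed for 180 s after compound, then for 180 s after EC80 dopamine, to detect inhibitors.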
D3 antag: blocks the human D3 dopamine receptor; 360,000 compounds, 2.5% hits; max response, negative = inhibition, %; P35462; D3R cells, DiscoveRx beta-arrestin luminescence, antagonist mode; hits give low values; AID 652054; in the data active = max response below about -50%; inconclusive = no clear call, values can overlap the other calls
Target sequence (P35462 whole entry, looked up): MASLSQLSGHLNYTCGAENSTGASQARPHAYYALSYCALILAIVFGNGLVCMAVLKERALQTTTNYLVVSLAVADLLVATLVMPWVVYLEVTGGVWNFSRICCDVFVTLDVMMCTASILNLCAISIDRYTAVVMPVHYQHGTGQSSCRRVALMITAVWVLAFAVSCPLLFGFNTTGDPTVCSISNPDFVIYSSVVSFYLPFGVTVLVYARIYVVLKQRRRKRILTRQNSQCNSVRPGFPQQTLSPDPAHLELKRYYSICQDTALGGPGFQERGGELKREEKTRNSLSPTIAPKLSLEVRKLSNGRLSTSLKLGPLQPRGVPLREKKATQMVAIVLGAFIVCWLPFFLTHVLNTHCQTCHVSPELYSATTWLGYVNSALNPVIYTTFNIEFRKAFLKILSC
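Cells expressing the human receptor were seeded at 1500 cells/well, incubated overnight at 37 degrees C in 5% CO2, then exposed to library compounds with dopamine controls for 90 minutes at 37 degrees C before luminescent detection.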
Chronic BCR inh: blocks chronic active B-cell receptor signaling | ABC-DLBCL IkBa-CBG/CBR reporter, luminescence ratio, 4 h | Potency, µM (series often up to 46.1 µM), hits mostly inhibitors | 340,000 compounds, 0.05% hits | AID 493014; active = well fitted inhibition curve with a large enough effect in the signal ratio, with a control signal flat, not every such curve was filed as active; inconclusive = small, poorly fitted or top-dose-only effect, or effect the other way, or a change in a side signal; the % refers to the signal ratio
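TMD8 ABC-DLBCL cells carrying doxycycline-inducible green luciferase fused to IkappaBalpha plus unfused red luciferase were exposed to compounds (up to 46 uM) for 4 hrs at 37C. Activity came from the overlap-corrected green/red luminescence ratio.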
D1 agonist: activates the human D1 dopamine receptor; P21728; HEK293 T-REx D1 cells, calcium flux, agonist mode; activation, % at 2 µM; 360,000 compounds, 1% hits; AID 504660; in the data active = activation above about 30%
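Tetracycline-induced HEK293 TREx D1 cells, force-coupled to calcium signalling, were dye-loaded with a no-wash calcium kit. Compound was pin-added after a 10 s baseline. Fluorescence was read kinetically at 1 cycle/s for 180 s, with calcium rises flagged as agonism.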
D3 ag: D3 dopamine receptor (human) agonism. max activation, %. D3R DiscoveRx beta-arrestin cells, luminescence, 90 min. P35462. 410,000 compounds, 0.58% hits; in the data active = max activation above about 30%
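Agonist mode: compounds and dopamine controls were applied to plated cells for 90 min at 37 degrees C after an overnight attachment at 1500 cells/well. Luminescent read-out followed 30 - 60 minutes at room temperature with DiscoveRx detection reagent.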
Numbers stand for hits; – = inactive; ? = inconclusive; · = no result shown; ! = not confirmed by another sample.

SMILES	D1 PAM	D1 antagonist	D3 antag	Chronic BCR inh	D1 agonist	D3 ag
Cc1cc(C)nc(SCc2csc(N)n2)n1	–	–	-51	?	–	–
CCOC(=O)c1cc2cc(OC)ccc2n1C1CCN(CCc2ccccc2)CC1	·	·	-109	·	·	–
Cc1ccc(N=C(NOCc2ccc(Cl)cc2Cl)c2nonc2N)c(C)c1	–	–	–	–	–	–
CCCCOc1ccc(C(=O)NCC2(c3ccccc3)CCOCC2)cc1	–	-40	–	–	–	–
COc1ccc(/C(O)=C2\C(=O)C(=O)N(Cc3ccco3)C2c2cc(OC)ccc2OC)cc1 (configuration not stated)	–	-31	–	–	–	–
CCC1CN(C(=O)N2CCC(C(=O)NCCc3cc(OC)ccc3OC)CC2)c2ccccc2O1 (configuration not stated)	–	–	·	·	–	–
COCCN1CCCC(CNCc2cn(C)nc2-c2ccc(Oc3ccccc3)cc2)C1 (configuration not stated)	–	–	–	?	–	–
CC(=O)n1c2ccccc2c2c1c1ccccc1n2C	–	–	-56	?	–	–
COc1cc(C2/C(=C(\O)c3ccc4c(c3)OCCO4)C(=O)C(=O)N2Cc2ccco2)ccc1O (configuration not stated)	–	–	–	–	–	–
Clc1ccc(N/N=C/c2cccnc2)cc1	–	–	–	?	–	–
COc1ccc(CCNC(=O)CCOc2ccc(C)cc2)cc1OC	–	–	–	–	–	–
CN(C)S(=O)(=O)c1ccc(Cl)c(NC(=O)CN2CCc3ccccc3C2)c1	–	–	–	–	–	74
O=C(CCC(=O)Nc1ccc(Br)cc1)N/N=C/c1cc([N+](=O)[O-])ccc1O	–	–	-59	–	–	–
NC[C@H](O)c1ccc(O)c(O)c1	–	–	–	–	–	47!
CC(=O)OC(COc1ccccc1)Cn1cnc2cc(C)c(C)cc21 (configuration not stated)	–	–	-59	–	–	–
CCOc1cc(/C=N/O)ccc1OCc1ccc([N+](=O)[O-])cc1	–	–	–	?	–	–
C[C@H](CO)N1C[C@H](C)[C@@H](CN(C)S(C)(=O)=O)Oc2ccc(NC(=O)C3CCCCC3)cc2C1=O	·	·	–	?	·	52
COc1ccc(-c2onc(C)c2C)cc1S(=O)(=O)NC1CCCCC1	–	–	·	·	–	–
CSc1cccc(NC(=O)C2CCN(S(=O)(=O)c3ccc4[nH]c5c(c4c3)CCCCC5)CC2)c1	–	–	·	·	–	–
Cc1cc(NC(=O)c2ccccc2)n(C(C)(C)C)n1	–	-33	–	–	–	–
O=C(CSc1nc2c(sc3ccccc32)c(=O)n1CCO)NCC1CCCO1 (configuration not stated)	–	–	–	–	–	–
CC(C)(C)c1ccc(C(=O)NNc2ccc(F)cc2F)cc1	–	–	–	–	–	–
CCCc1nc(SC)ncc1C(=O)N1CCN(c2ccc(Cl)cc2)CC1	–	–	·	·	–	–
CN(c1ccccc1)S(=O)(=O)c1ccc2[nH]c(=O)oc2c1	–	–	–	?	–	–
CCCS(=O)(=O)N1CCN=C1SCc1cccc(C)c1	–	-30	–	–	–	–
SMILES	D1 PAM	D1 antagonist	D3 antag	Chronic BCR inh	D1 agonist	D3 ag
COC(=O)C1=C(C)N(Cc2ccccc2)C(=NCC(C)C)N[C@H]1c1cccc(F)c1	–	-41	–	?	82	–
Cc1ccc(C2=CC(=O)C[C@H](c3ccc4c(c3)OCO4)C2)cc1	–	·	–	–	–	–
CCOc1cccc(N2CCN(CCNC(=O)Nc3ccc(C)cc3)CC2)c1C	–	–	?	–	–	59
COc1ccc(-c2noc3c2-c2nc(C(C)C)sc2CC3)cc1	·	·	–	·	·	–
COCCn1c(-c2ccc(OC)cc2)cnc1SCC(=O)Nc1cc(C)on1	–	–	-70	?	–	–
CCCCn1c(=O)n(-c2ccc(Br)cc2F)c(=O)c2c3c(sc21)CN(C(C)=O)CC3	–	–	·	·	–	–
N/C(=N\OC(=O)c1ccccc1)c1cccnc1	–	-50	–	–	–	–
COCCn1c(COc2ccc(C)cc2)nc2ccccc21	–	–	?	?	–	–
CSc1ncc2c(n1)-c1ccccc1N(Cc1ccc(F)cc1)S2(=O)=O	–	–	·	·	–	–
CN1/C(=C\C(=S)NC(=O)c2cccc(Br)c2)C(C)(C)c2ccccc21	–	-69	–	?	–	–
CCCc1c(NC(=O)Nc2ccc(F)cc2)cnn1-c1ccc(Cl)cc1	–	-43	–	–	–	–
CSCCC(N)C(=O)O (configuration not stated)	·	·	·	·	·	–
N#C/C(=C\Nc1ccc2c(c1)OCCO2)c1nc(-c2ccccc2)cs1	–	-42	–	–	–	–
COc1ccccc1C(=O)NNC(=S)NC(=O)c1sc2ccccc2c1Cl	–	–	–	?	213	–
S=c1[nH]nc(-c2ccccn2)n1/N=C/c1ccc(Cl)cc1	–	–	–	–	–	–
O=C(O)/C=C/c1ccccc1	·	·	·	·	·	–
COC1=CC(=O)OC(c2cccc(C#N)c2)C1 (configuration not stated)	·	·	–	·	·	–
CCOC(=O)C1=C(c2ccccc2)N=c2s/c(=C\c3ccc(O)cc3)c(=O)n2C1c1cccs1 (configuration not stated)	–	–	-57	?	31	–
COc1ccc(N(CC(=O)NC2CCCCC2)C(=O)c2ccc(C)s2)c(OC)c1	·	-34.8	–	–	–	–
Oc1ccc(Cc2ncc(C(F)(F)F)cc2Cl)cc1	–	–	–	–	–	–
Cc1cc(C)c(-n2nnnc2SCC(=O)c2cc3ccccc3o2)c(C)c1	–	–	–	–	–	–
COc1ccc(N2C(=O)CC(N3CCN(c4ccccc4OC)CC3)C2=O)cc1 (configuration not stated)	–	–	–	–	–	–
O=S(=O)(c1ccc(F)cc1F)N1CCCN(c2ccc(C(F)(F)F)cn2)CC1	–	–	–	–	–	–
CCc1ccc(NC(=O)CCn2c(=O)c3cccn3c3ccccc32)cc1	–	–	-54	–	–	–
COC(=O)Cn1c(=O)c2c(nc3n2CCN3c2cccc(C)c2)n(C)c1=O	–	–	·	·	–	–
Cc1cc(C)cc(C(=O)NC(CC(N)=O)c2ccc(N3CCC(Br)CC3)c([N+](=O)[O-])c2)c1 (configuration not stated)	–	–	–	–	–	32.0
Cc1ccc(NC(=O)OC(C)CNC(=O)Oc2cccc(C)c2)cc1 (configuration not stated)	–	-32	–	–	–	–
COC(=O)c1cc(OC)c(OC)cc1NC(=O)Cn1nnc(-c2ccccc2Cl)n1	–	–	–	–	–	51.9
Cn1cccc1CNC(=S)Nc1ccccc1Cl	–	-42	–	–	–	–
